Experiment [1] has as its target Cytochrome P450 2C19 (Homo sapiens) (UniProt P33261). The experiment is described as follows: Cytochrome P450 Family 2 Subfamily C Member 19 (CYP2C19) small molecule antagonists: luciferase reporter qHTS assay (AID 1671197). Also: nearly all actives have a fitted effect of over 65% in size. In a few lines: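 Light output is proportional to CYP2C19 activity: proluciferin substrate is converted to luciferin, then detected by a luciferin detection reagent that also stops the 1 h, 37C NADPH-driven reaction. Ketoconazole serves as positive control.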

Experiment [2] addresses Cytochrome P450 2C9 (Homo sapiens) (UniProt P11712). Briefly: Cytochrome P450 Family 2 Subfamily C Member 9 (CYP2C9) small molecule antagonists: luciferase reporter qHTS assay (AID 1671198). Also: nearly all actives have a fitted effect of over 50% in size. In a few lines:
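CYP2C9 activity was measured with a P450-Glo proluciferin substrate. Enzyme–substrate mix was held with compound for 10 min at room temperature, then NADPH regeneration solution was added for 1 h at 37C. Luciferin product was read as luminescence.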

The target of experiment [3] is Cytochrome P450 1A2 (Homo sapiens) (UniProt P05177). Briefly: Cytochrome P450 Family 1 Subfamily A Member 2 (CYP1A2) small molecule antagonists: luciferase reporter qHTS assay (AID 1671199). Also: nearly all actives have a fitted effect of over 50% in size. In a few lines:
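Luminescence readout (relative luminescence units) after luciferin detection reagent, 20 min RT. Preceded by 1 h room-temperature CYP1A2 reaction with NADPH regeneration solution following 10 min compound preincubation with enzyme and proluciferin substrate. Furafylline positive control.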

For experiment [4], the target named is Voltage-gated inwardly rectifying potassium channel KCNH2 (Homo sapiens) (UniProt Q12809). The experiment is described as follows: Human Ether-a-go-go-Related Gene (hERG) channel small molecule antagonists: fluorescence cell-based qHTS assay (AID 1671200). Also: nearly all actives have a fitted effect of over 50% in size. In a few lines: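 Read-out: thallium influx as a surrogate for potassium, tracked as fluorescence (480 nm ex/540 nm em) every second for 2 min after Stimulus Buffer addition in dye-loaded hERG-U2OS cells.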

For experiment [5], the target named is Cytochrome P450 3A4 (Homo sapiens) (UniProt P08684). The experiment is described as follows: Cytochrome P450 Family 3 Subfamily A Member 4 (CYP3A4) small molecule antagonists: luciferase reporter qHTS assay (AID 1671201). Also: nearly all actives have a fitted effect of over 50% in size. A digest of the protocol:
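Luminescent readout (RLU) proportional to CYP3A4 activity, from luciferin generated off a proluciferin substrate. Enzyme–substrate mix plus compound 10 min at room temp, NADPH regeneration 1 h, detection reagent 20 min.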

Where “and” joins values, the source holds several entries; their conditions need not be identical. Equal entries are not always repeated. Results filed as inconclusive are left out. More than one record can exist for a structure, and the calls need not agree. Calls of active or inactive are those of the source. Calls follow the shape of the dose curve; as a rule, active = well fitted curve in the direction sought with a large enough effect in the repeat runs; inconclusive = weak or mixed curves; inactive = no such curve, though single readings can be large; an effect the other way counts as inactive or inconclusive.
Potency is read from the fitted curve at half-maximal effect.

Sequence of Cytochrome P450 1A2 (Homo sapiens) (P05177 whole entry, looked up): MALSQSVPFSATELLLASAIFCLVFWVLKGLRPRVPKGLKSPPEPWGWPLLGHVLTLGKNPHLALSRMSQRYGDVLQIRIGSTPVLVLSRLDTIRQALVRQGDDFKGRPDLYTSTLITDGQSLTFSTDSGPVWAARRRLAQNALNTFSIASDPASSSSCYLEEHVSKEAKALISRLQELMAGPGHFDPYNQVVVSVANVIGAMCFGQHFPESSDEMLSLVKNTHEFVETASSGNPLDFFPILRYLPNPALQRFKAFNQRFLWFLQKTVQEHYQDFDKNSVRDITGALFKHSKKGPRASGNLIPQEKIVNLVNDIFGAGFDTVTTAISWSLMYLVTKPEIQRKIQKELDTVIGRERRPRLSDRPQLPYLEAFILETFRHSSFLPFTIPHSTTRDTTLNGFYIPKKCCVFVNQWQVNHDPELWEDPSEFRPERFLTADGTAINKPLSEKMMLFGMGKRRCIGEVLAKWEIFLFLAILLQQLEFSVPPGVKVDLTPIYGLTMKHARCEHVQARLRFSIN
Sequence of Cytochrome P450 2C9 (Homo sapiens) (P11712 whole entry, looked up): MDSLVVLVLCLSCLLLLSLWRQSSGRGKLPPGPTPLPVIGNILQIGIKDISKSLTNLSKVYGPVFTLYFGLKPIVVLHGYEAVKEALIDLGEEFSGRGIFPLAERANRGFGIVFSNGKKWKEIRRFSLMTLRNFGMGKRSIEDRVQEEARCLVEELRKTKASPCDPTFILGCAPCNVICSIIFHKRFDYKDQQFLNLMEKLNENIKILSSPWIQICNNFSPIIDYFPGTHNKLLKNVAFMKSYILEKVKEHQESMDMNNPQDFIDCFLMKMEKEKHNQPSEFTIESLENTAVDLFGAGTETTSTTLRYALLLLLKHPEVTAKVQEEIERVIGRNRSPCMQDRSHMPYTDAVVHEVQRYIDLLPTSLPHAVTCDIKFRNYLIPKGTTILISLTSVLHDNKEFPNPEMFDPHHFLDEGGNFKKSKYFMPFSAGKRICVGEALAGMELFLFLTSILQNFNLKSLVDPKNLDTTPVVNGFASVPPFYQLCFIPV
Sequence of Cytochrome P450 3A4 (Homo sapiens) (P08684 whole entry, looked up): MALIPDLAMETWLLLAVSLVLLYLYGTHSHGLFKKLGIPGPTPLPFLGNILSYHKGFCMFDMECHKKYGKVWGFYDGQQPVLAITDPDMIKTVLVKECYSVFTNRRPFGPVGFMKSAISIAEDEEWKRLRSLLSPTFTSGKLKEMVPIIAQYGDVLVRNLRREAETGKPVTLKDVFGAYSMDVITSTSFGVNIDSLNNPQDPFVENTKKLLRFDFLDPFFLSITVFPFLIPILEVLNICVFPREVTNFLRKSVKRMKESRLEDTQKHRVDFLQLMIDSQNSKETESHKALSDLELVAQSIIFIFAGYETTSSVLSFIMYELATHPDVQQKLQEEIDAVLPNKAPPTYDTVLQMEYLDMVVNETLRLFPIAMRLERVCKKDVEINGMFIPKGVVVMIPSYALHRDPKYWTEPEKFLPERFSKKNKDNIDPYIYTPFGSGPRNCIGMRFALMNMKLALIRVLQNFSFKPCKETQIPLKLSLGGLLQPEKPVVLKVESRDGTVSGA
Sequence of Cytochrome P450 2C19 (Homo sapiens) (P33261 whole entry, looked up): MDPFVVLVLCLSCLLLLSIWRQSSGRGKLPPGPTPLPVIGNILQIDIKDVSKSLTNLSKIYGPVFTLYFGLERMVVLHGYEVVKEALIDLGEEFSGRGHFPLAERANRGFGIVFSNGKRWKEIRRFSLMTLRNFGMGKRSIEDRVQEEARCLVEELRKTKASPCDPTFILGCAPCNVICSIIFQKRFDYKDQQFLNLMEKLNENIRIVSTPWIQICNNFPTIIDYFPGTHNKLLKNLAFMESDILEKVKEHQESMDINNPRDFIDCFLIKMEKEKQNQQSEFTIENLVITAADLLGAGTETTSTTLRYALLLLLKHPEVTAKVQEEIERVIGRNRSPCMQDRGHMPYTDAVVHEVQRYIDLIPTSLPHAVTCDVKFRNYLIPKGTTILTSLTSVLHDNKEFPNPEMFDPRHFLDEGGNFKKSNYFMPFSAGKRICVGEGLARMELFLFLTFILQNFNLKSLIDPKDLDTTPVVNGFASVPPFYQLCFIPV
Sequence of Voltage-gated inwardly rectifying potassium channel KCNH2 (Homo sapiens) (Q12809 whole entry, looked up): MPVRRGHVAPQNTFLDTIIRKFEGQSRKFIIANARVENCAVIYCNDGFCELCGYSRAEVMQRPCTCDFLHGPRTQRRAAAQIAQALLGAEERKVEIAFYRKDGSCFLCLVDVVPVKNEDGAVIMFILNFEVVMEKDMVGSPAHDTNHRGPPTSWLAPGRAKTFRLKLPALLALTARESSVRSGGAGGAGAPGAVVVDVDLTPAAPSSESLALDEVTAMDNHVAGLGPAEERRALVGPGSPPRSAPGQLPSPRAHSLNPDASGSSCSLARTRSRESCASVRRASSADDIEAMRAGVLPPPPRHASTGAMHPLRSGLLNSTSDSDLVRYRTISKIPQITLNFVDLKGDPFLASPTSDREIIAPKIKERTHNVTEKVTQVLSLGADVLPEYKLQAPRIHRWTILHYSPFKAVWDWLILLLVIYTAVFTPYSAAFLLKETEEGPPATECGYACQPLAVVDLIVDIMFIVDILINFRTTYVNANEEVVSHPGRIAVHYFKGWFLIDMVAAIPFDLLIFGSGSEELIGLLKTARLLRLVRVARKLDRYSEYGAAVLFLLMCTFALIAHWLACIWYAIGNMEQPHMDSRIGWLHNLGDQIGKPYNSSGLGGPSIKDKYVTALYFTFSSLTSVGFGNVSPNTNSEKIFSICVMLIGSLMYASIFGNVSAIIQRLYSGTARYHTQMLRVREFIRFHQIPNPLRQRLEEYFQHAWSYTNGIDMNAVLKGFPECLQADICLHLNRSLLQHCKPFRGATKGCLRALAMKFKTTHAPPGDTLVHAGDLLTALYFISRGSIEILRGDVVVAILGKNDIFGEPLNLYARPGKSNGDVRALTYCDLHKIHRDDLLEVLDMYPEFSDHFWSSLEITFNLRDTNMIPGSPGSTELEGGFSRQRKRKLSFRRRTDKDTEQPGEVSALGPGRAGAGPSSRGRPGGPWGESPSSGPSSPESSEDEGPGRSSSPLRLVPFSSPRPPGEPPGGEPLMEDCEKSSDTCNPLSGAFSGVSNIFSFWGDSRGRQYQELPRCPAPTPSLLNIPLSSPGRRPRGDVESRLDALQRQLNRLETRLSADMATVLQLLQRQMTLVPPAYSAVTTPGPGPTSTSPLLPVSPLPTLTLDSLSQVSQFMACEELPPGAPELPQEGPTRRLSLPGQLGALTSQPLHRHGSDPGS

As for `COc1ccc(C(=O)c2ccccc2)c(O)c1`, the Potency in experiment [1] is 5.55 µM (active) and 10 µM (active) and 4.9 µM (active); in experiment [2], 39.3 µM (active) and 35.6 µM (active) and 24.5 µM (active); in experiment [3] it was 19.7 µM (active) and 22.4 µM (active) and 12.9 µM (active); in experiment [4], 38.3 µM (active) and inactive. In experiment [5], the Potency entry is “inactive”.

On to `Oc1cccc(O)c1`, for which the Potency entry in experiment [1], in experiment [2], in experiment [3] and in experiment [4] was “inactive” each time.

Turning to `NC(=O)OCC(COC(N)=O)c1ccccc1`, the Potency entry in experiment [1] is “inactive and 34.7 µM (active)”. The Potency entry in experiment [2], in experiment [3] and in experiment [4] was “inactive” each time.

Take `c1ccc2[nH]c(-c3cscn3)nc2c1`: the Potency is 35.8 µM (active) and 71 µM (active) and 34.7 µM (active) in experiment [1]; 5.06 µM (active) and 2.83 µM (active) and 2.45 µM (active) in experiment [3]. Moreover, the Potency entry in experiment [2] and in experiment [4] was “inactive” throughout.

Take `CCCCNC(=O)NS(=O)(=O)c1ccc(N)cc1`: the Potency entry in experiment [1], in experiment [2], in experiment [3], in experiment [4] and in experiment [5] was “inactive” each time.

Take `CCCCCCCCCCCCCC(=O)OC(C)C`: the Potency result in experiment [1], in experiment [2], in experiment [3] and in experiment [4] was “inactive” in each case.

On to `O=C1CCCCCN1`, for which the Potency in experiment [1] was 40 µM (active) and inactive. Moreover, the Potency entry in experiment [2], in experiment [3], in experiment [4] and in experiment [5] was “inactive” each time.

On to `O=c1c(-c2ccc(O)cc2)coc2cc(O)cc(O)c12`, for which the Potency in experiment [1] was 55.5 µM (active) and 89.4 µM (active); in experiment [2], 55.5 µM (active) and 71 µM (active) and inactive; in experiment [3], 19.7 µM (active) and 39.9 µM (active). In addition, the Potency result in experiment [4] is “inactive”.

Take `CN/C(=C\[N+](=O)[O-])NCCSCc1ccc(CN(C)C)o1`: the Potency entry in experiment [1], in experiment [2], in experiment [4] and in experiment [5] was “inactive” each time. Moreover, the Potency entry in experiment [3] was “inactive and 24.5 µM (active)”.

Take `C#C[C@]1(O)CC[C@H]2[C@@H]3CCc4cc(O)ccc4[C@H]3CC[C@@]21C`: the Potency was 7.05 µM (active) and 10 µM (active) and 13.8 µM (active) in experiment [1]; “inactive and 17.4 µM (active)” in experiment [3]. Besides, in experiment [4], the Potency result was “inactive”.

For the compound `CC(C)(C)CC(C)(C)c1ccc(O)c(-n2nc3ccccc3n2)c1`, the Potency in experiment [1] was 36.1 µM (active) and 20 µM (active); in experiment [2], 20.3 µM (active) and 10 µM (active) and 12.3 µM (active). Besides, the Potency result in experiment [4] and in experiment [5] was “inactive” throughout.

Take `COc1cc2c(c(OC)c1OC)-c1ccc(OC)c(=O)cc1[C@@H](NC(C)=O)CC2`: the Potency entry in experiment [1], in experiment [2] and in experiment [4] was “inactive” throughout.

Regarding `OC[C@@H](O)[C@@H](O)[C@H](O)[C@H](O)CO`, the Potency result in experiment [1], in experiment [3], in experiment [4] and in experiment [5] was “inactive” in each case. The Potency entry in experiment [2] was “inactive and 89.4 µM (active)”.

As for `CCCCOCCOCCSC#N`, the Potency in experiment [1] was 8.4 µM (active) and inactive; in experiment [3] it was 6.67 µM (active) and 11.1 µM (active). In addition, the Potency result in experiment [2], in experiment [4] and in experiment [5] was “inactive” in each case.

Take `C[C@]12C=CC(=O)C=C1CC[C@@H]1[C@@H]2C(=O)C[C@@]2(C)[C@H]1CC[C@]2(O)C(=O)CO`: the Potency entry in experiment [4] was “inactive”.

`CC(=O)CCC(C)C`: the Potency entry in experiment [1], in experiment [2], in experiment [4] and in experiment [5] was “inactive” each time.

Consider `Cc1cccc(C)c1O`, for which the Potency in experiment [1] is 72.1 µM (active) and inactive; in experiment [3], 36.1 µM (active). Further, the Potency entry in experiment [4] and in experiment [5] was “inactive” in each case.

In the case of `Cc1c(N(C)CS(=O)(=O)O)c(=O)n(-c2ccccc2)n1C`, the Potency entry in experiment [4] is “inactive”.

Regarding `CCn1cc(C(=O)O)c(=O)c2ccc(C)nc21`, the Potency entry in experiment [3] and in experiment [4] was “inactive” in each case.

`O=C(O)CCCCC1CCSS1` (stereo unspecified): the Potency in experiment [1] is 49.6 µM (active) and inactive. For the same compound, the Potency entry in experiment [2], in experiment [3], in experiment [4] and in experiment [5] was “inactive” throughout.

On to `CO[C@H]1C=CO[C@@]2(C)Oc3c(C)c(O)c4c(O)c(c(/C=N/N5CCN(C)CC5)c(O)c4c3C2=O)NC(=O)/C(C)=C\C=C[C@H](C)[C@H](O)[C@@H](C)[C@@H](O)[C@@H](C)[C@H](OC(C)=O)[C@@H]1C`, for which the Potency in experiment [1] is 35.8 µM (active) and 50.8 µM (active) and 9.77 µM (active). Further, the Potency entry in experiment [3] and in experiment [4] was “inactive” in each case.

`C#C[C@]1(O)CC[C@H]2[C@@H]3CCC4=CC(=O)CC[C@@H]4[C@H]3CC[C@@]21CC`: the Potency in experiment [1] was 2.83 µM (active) and 5.64 µM (active) and 2.45 µM (active). The Potency result in experiment [3] and in experiment [4] was “inactive” in each case.

On to `CC(C)Cc1ccc(C(C)C(=O)O)cc1` (stereo unspecified), for which the Potency result in experiment [1], in experiment [3], in experiment [4] and in experiment [5] was “inactive” each time.

With `CC(C)=CCC/C(C)=C/CO`, the Potency result in experiment [4] is “inactive”.

`Nc1ccc(N=Nc2ccccc2)c(N)n1`: the Potency is 20.1 µM (active) and 28.3 µM (active) and 9.77 µM (active) in experiment [1]; 20.1 µM (active) and 28.3 µM (active) and 17.4 µM (active) in experiment [2]. Further, in experiment [4], the Potency entry was “inactive”.

For the compound `O=[N+]([O-])c1ccc(O)cc1`, the Potency in experiment [1] is 33 µM (active); in experiment [3] it was 20.8 µM (active) and inactive; in experiment [5], 5.86 µM (active) and inactive. Also, the Potency result in experiment [2] and in experiment [4] was “inactive” each time.

Take `O=C(O)Cc1cccc2ccccc12`: the Potency entry in experiment [1], in experiment [2], in experiment [4] and in experiment [5] was “inactive” in each case. Also, the Potency in experiment [3] was 33.5 µM (active) and 43.5 µM (active).

The values are drawn from PubChem BioAssay (Tox21).
